Experimental data reported in PubChem BioAssay.
The source made the active and inactive calls.

Legend:
[1] = test system: PRMT1 (protein arginine N-methyltransferase 1); test: PRMT1 binders on small-molecule microarrays, primary screen, biochemical, small-molecule microarray, 635 nm fluorescence (AID 1088); details: small-molecule microarray binding, higher = more signal;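 also: binding of Prmt1 protein to compounds spotted on small-molecule microarray slides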
[2] = yeast growth modulation, basal conditions, primary screen, YJM789 clinical isolate, OD600, 24 h (AID 1089);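 also: growth of clinical yeast isolate S. cerevisiae YJM 789 seeded 1000 cells per well; test concentration not given here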; details: S. cerevisiae YJM789 growth, higher = more signal, called active from +8 up or from −8 down
[3] = fission yeast growth modulation, primary screen, strain 972, OD600, 24 h, no modulator (AID 1090);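 also: basal condition with compound alone and no growth modifier present; test concentration not given here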; details: S. pombe 972 growth, higher = more signal, called active from +8 up or from −8 down
[4] = S. cerevisiae growth modulation with rapamycin, primary screen, strain BY4716, OD600, 96 h (AID 1091); details: higher = more signal, called active from +8 up or from −8 down; also: test concentration not given here
[5] = biological target: Torsin-1A-interacting protein 2 (Homo sapiens) (UniProt Q8NFQ8); test: LULL1 binders on small-molecule microarray, primary screen, cell lysate, human LULL1 lysate, 635/667 nm fluorescence (AID 1092); details: hLULL1 lysate binding, 635 nm fluorescence, higher = more signal;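 also: probe is lysate of COS7 cells overexpressing human LULL1; score merges per-feature 667 nm fluorescence with signal-to-noise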
Sequence of Torsin-1A-interacting protein 2 (Homo sapiens) (Q8NFQ8 whole entry, looked up): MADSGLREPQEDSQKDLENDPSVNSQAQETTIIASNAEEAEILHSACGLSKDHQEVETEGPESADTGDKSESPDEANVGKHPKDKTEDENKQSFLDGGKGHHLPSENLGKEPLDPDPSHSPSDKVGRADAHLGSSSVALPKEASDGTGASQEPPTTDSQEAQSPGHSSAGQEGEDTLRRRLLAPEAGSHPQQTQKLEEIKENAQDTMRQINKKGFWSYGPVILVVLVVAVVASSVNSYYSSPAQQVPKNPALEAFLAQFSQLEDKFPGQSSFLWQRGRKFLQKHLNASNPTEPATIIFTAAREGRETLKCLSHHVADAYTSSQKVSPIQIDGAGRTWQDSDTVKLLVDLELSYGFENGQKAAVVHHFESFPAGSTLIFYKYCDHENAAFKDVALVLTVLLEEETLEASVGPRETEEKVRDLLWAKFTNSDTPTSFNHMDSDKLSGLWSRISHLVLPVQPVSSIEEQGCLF

[6] = E. coli growth modulation, two-sided OD650, primary screen, E. coli filamentation project, strain DRC41, 24 h (AID 1093); details: OD650, 24 h, higher = more signal, called active from +8 up or from −8 down;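 also: MC1000 strain lacking acrAB efflux and sulA so SOS filamentation is blocked; test concentration not given here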
[7] = small-molecule microarray binders of probe aLefty2, primary screen, biochemical, biotinylated probe, 635/667 nm fluorescence (AID 1094); details: higher = more signal;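 also: score merges spot fluorescence near 667 nm with spot signal-to-noise ratio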
[8] = test system: Noggin (protein binding on small-molecule microarray); test: Noggin binders on small-molecule microarray, primary screen, biochemical, 635/667 nm fluorescence (AID 1095); details: 635 nm fluorescence, higher = more signal;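 also: score merges 667 nm feature fluorescence with signal to noise over triplicate slides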
[9] = biological target: Neurogenic locus notch homolog protein 3 (Homo sapiens) (UniProt Q9UM47); test: NOTCH3 binders on small-molecule microarray, primary screen, biochemical, 635/667 nm fluorescence (AID 1096); details: NOTCH3 binding, 635 nm fluorescence, higher = more signal
Sequence of Neurogenic locus notch homolog protein 3 (Homo sapiens) (Q9UM47 whole entry, looked up): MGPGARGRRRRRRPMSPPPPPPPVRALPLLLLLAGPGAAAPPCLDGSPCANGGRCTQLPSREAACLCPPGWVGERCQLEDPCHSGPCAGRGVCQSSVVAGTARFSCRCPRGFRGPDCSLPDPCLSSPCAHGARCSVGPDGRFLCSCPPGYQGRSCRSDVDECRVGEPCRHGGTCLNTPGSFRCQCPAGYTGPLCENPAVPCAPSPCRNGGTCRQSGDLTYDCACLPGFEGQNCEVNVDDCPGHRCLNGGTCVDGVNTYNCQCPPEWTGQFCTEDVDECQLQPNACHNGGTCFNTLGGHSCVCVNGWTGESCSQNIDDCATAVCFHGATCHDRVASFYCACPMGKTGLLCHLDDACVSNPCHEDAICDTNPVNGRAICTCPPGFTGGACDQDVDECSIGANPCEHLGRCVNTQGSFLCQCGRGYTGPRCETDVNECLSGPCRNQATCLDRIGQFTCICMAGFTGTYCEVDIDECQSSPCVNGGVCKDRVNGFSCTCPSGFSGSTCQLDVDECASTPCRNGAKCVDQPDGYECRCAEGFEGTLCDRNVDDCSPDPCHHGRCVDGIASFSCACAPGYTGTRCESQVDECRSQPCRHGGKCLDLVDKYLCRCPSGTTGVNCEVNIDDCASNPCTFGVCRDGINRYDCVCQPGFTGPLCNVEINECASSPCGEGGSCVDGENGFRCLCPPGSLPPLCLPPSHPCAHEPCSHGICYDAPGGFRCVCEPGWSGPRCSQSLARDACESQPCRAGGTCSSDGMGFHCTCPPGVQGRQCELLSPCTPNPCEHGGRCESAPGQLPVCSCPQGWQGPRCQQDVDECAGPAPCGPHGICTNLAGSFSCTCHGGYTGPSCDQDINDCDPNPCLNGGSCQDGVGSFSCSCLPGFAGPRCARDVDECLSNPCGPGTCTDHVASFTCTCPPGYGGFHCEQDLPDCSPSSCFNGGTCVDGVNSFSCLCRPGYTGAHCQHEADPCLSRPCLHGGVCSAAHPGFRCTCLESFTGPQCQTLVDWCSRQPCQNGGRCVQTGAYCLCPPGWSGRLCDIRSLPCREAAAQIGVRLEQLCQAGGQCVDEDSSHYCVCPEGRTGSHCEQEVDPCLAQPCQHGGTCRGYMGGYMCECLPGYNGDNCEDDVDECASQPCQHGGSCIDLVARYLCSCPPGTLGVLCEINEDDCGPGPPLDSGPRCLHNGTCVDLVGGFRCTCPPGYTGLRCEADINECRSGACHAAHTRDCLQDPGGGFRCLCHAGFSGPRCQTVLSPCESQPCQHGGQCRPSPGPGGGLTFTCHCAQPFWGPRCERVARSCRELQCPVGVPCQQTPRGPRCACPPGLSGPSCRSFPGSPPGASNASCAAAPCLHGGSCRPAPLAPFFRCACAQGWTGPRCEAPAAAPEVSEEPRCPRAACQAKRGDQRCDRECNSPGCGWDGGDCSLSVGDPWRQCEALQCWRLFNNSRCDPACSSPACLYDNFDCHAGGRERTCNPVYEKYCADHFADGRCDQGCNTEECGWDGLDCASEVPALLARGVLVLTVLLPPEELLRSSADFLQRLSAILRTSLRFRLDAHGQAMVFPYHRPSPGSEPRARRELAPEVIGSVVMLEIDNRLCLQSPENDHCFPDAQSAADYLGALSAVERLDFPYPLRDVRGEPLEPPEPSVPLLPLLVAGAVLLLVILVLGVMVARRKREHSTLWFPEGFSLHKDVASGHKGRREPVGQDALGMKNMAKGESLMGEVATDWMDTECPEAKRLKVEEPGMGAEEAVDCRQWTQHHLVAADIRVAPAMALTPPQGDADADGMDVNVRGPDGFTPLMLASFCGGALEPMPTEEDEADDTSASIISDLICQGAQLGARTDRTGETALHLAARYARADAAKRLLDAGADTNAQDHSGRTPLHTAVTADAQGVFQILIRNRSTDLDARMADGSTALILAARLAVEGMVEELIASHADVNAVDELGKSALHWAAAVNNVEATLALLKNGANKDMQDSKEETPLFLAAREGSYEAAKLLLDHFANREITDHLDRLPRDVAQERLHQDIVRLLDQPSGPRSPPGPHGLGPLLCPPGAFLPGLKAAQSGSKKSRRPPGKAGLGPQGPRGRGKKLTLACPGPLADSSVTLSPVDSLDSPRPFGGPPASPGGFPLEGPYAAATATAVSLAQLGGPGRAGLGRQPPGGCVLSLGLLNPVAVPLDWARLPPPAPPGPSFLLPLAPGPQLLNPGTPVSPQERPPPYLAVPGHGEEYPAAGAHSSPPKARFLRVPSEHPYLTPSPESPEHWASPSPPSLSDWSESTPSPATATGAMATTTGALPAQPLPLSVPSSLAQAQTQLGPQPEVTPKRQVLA

[10] = small-molecule microarray binders of probe aEGFR, primary screen, biochemical, biotinylated probe, 635/667 nm fluorescence (AID 1097); details: higher = more signal;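 also: probe is a biotinylated anti-EGFR antibody binding compounds printed on slides; score combines fluorescence near 667 nm and signal to noise of each spot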
[11] = test system: Plasmodium falciparum Sir2 (PF13_0152, Sir2A); test: pfSir2 binders on small-molecule microarrays, primary screen, biochemical, small-molecule microarray, 635 nm fluorescence (AID 1098); details: small-molecule microarray binding, fluorescence 635 nm; higher = more signal;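 also: score merges spot fluorescence intensity with its signal-to-noise ratio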
[12] = small-molecule microarray binders of probe aDKK1, primary screen, biochemical, biotinylated probe, 635/667 nm fluorescence (AID 1099); details: higher = more signal;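 also: score merges 667nm spot fluorescence with signal to noise across triplicate slides; reference of the scale not given here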
[13] = small-molecule microarray binders of probe aCHRDL2, primary screen, biochemical, biotinylated probe, 635/667 nm fluorescence (AID 1100); details: higher = more signal
[14] = splicing luciferase reporter signal modulators, primary screen, spliceosome inhibition project, cell-based, HEK293, splice +/- reporter (AID 1101); details: luminescence, 24 h, higher = more signal, called active from +8 up or from −8 down;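 also: HEK293 cells carrying a splicing-competent luciferase reporter gene; test concentration not given here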
[15] = biological target: Fibroblast growth factor 10 (Homo sapiens) (UniProt O15520); test: FGF10 binders on small-molecule microarrays, primary screen, biochemical, small-molecule microarray, 635 nm fluorescence (AID 1102); details: FGF10 binding, fluorescence 635 nm, higher = more signal
Sequence of Fibroblast growth factor 10 (Homo sapiens) (O15520 whole entry, looked up): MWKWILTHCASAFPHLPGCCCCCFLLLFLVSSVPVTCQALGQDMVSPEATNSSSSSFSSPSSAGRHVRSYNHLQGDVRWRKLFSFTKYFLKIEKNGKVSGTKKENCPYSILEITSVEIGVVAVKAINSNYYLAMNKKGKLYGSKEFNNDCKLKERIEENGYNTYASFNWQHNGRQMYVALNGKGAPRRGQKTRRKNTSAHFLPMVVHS

[16] = test system: glycogen synthase kinase-3 (GSK3A per assay name; protocol says GSK3B); test: GSK3 binders on small-molecule microarrays, primary screen, biochemical, small-molecule microarray, 635 nm fluorescence, GSK3A (AID 1103); details: small-molecule microarray binding, fluorescence 635 nm; higher = more signal; also: the record names both GSK3A and GSK3B
[17] = biological target: Epidermal growth factor receptor (Homo sapiens) (UniProt P00533); test: EGFR binders on small-molecule microarrays, primary screen, biochemical, small-molecule microarray, 635 nm fluorescence (AID 1104); details: EGFR binding, higher = more signal;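 also: score merges 667 nm emission intensity with spot signal to noise over triplicate slides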
Sequence of Epidermal growth factor receptor (Homo sapiens) (P00533 whole entry, looked up): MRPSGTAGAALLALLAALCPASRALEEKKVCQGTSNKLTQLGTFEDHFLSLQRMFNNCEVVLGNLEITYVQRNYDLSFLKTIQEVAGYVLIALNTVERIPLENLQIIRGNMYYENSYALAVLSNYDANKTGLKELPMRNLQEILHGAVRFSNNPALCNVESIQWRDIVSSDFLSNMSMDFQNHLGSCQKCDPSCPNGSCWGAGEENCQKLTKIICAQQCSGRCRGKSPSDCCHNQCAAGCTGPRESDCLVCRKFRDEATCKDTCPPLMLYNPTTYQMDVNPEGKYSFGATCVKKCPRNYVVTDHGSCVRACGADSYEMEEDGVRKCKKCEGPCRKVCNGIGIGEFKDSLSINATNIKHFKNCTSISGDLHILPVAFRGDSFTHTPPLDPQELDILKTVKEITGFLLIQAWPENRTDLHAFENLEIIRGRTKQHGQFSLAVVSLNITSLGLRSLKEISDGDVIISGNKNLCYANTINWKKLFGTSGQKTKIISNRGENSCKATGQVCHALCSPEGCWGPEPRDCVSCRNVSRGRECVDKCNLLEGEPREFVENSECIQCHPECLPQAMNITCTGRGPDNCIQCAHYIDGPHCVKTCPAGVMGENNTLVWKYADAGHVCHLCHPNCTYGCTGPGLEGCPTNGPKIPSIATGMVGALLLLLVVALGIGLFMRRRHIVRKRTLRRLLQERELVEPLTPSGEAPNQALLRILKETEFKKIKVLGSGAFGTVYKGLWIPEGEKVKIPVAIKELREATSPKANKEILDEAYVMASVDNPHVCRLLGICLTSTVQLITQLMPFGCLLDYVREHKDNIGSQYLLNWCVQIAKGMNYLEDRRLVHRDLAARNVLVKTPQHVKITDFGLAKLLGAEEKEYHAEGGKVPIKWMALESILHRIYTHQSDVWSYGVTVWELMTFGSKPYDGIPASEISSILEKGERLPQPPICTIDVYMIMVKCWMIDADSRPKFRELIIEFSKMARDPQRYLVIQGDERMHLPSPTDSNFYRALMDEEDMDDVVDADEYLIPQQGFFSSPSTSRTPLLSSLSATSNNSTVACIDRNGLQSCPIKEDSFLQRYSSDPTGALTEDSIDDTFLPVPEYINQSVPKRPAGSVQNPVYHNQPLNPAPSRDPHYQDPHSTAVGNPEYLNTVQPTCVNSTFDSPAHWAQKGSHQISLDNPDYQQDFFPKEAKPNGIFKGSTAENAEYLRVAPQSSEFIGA

[18] = biological target: Follistatin-related protein 3 (Homo sapiens) (UniProt O95633); test: FSTL3 binders on small-molecule microarrays, primary screen, biochemical, small-molecule microarray, 635 nm fluorescence (AID 1105); details: FSTL3 binding, higher = more signal;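 also: score merges emission near 667 nm and signal to noise per printed spot across three slides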
Sequence of Follistatin-related protein 3 (Homo sapiens) (O95633 whole entry, looked up): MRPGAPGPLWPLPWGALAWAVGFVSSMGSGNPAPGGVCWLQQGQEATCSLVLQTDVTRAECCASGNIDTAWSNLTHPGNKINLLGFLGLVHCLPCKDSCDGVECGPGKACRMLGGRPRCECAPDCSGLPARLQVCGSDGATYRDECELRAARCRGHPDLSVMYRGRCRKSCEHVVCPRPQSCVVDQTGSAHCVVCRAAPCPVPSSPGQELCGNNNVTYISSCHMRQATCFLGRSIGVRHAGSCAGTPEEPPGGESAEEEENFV

[19] = biological target: Dickkopf-related protein 1 (Homo sapiens) (UniProt O94907); test: DKK1 binders on small-molecule microarrays, primary screen, biochemical, small-molecule microarray, 635 nm fluorescence scan (AID 1106); details: DKK1 binding, higher = more signal;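 also: score merges emission near 667 nm with signal to noise over three replicate slides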
Sequence of Dickkopf-related protein 1 (Homo sapiens) (O94907 whole entry, looked up): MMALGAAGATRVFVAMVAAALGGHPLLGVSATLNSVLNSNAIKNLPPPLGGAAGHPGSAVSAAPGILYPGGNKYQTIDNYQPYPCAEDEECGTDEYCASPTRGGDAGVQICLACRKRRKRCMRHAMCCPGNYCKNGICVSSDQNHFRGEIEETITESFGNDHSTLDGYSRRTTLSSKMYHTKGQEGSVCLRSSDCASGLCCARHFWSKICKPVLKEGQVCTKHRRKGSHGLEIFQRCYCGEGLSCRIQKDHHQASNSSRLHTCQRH

[20] = test system: Inhibin beta A chain (activin A); test: INHBA (activin A) binders on microarrays, primary screen, biochemical, small-molecule microarray, 635 nm fluorescence scan (AID 1107); details: small-molecule microarray binding, higher = more signal;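 also: mouse activin A protein probed at 4.33 µg/mL on printed slides; score merges bound-protein fluorescence near 667 nm with spot signal-to-noise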

SMILES | composite z-score [1] | z-score [2] | z-score [3] | z-score [4] | composite z-score [5] | z-score [6] | composite z-score [7] | composite z-score [8] | composite z-score [9] | composite z-score [10] | composite z-score [11] | composite z-score [12] | composite z-score [13] | z-score [14] | composite z-score [15] | composite z-score [16] | composite z-score [17] | composite z-score [18] | composite z-score [19] | composite z-score [20]
CC[C@H]1C2=C3C(CC[C@H]4C(OCc5ccc(F)cc5C(F)(F)F)OC[C@](C)([C@@H]34)N(C(=O)OC(C)(C)C)C2)C(COC)C1COC (stereo not given in full) | -0.728 | 0.242 (inactive) | 0.78 (inactive) | 0.153 (inactive) | 1.68 | -0.773 (inactive) | 0.0392 | -0.207 | 0.949 | -0.113 | -0.0539 | 0.222 | 0.475 | 0.477 (inactive) | -0.0147 | -0.652 | -0.52 | 0.269 | -0.384 | 0.561
CCCCN1CC=CC23O[C@@H]4/C=C\CCC(C)OC(=O)C4[C@H]2C(=O)N(C(CO)C(C)C)[C@@H]3C1=O (stereo not given in full) | 0.738 | -0.824 (inactive) | -0.753 (inactive) | -0.528 (inactive) | 2.77 | -0.318 (inactive) | -0.166 | 0.21 | 0.395 | -0.123 | 1.73 | -0.207 | -0.176 | 0.0563 (inactive) | 0.384 | 0.347 | -0.474 | 0.167 | 0.125 | 1.14
COC(=O)c1nc2oc1CC[C@@H](CO)NC(=O)N(C)Cc1cnnn1C[C@H](Cc1ccccc1)NC2=O | 0.0909 | -1.04 (inactive) | 0.127 (inactive) | -0.335 (inactive) | 0.715 | 1.27 (inactive) | -0.331 | 0.419 | -0.139 | -0.287 | 1.81 | -0.148 | 0.106 | -0.495 (inactive) | -0.0412 | -1.05 | -0.913 | 0.228 | -0.682 | 0.139
COc1ccc(C(O)C2C=CC3C(=O)N(c4ccccc4)C(=O)C3N2Nc2ccc([N+](=O)[O-])cc2)cc1 (stereo not given) | 1.11 | 0.137 (inactive) | 1.4 (inactive) | 3.22 (inactive) | 3.09 | -0.909 (inactive) | 0.432 | 0.0062 | 1.1 | 0.239 | 1.43 | 1.37 | 1.23 | 0.304 (inactive) | 0.774 | 0.998 | 0.0207 | 0.952 | -0.655 | 0.918
Cc1cc(C)c(C(O)C2C=CC3C(=O)N(c4ccccc4)C(=O)C3N2Nc2ccc(C(C)C)cc2)c(C)c1 (stereo not given) | 1.57 | 1.14 (inactive) | 0.863 (inactive) | 1.26 (inactive) | 3.42 | -1.87 (inactive) | 0.255 | -0.163 | 1.03 | -0.0172 | 0.68 | 1.19 | 1.08 | -0.00156 (inactive) | 0.978 | 1.25 | -0.0206 | 0.818 | -0.0403 | 0.202
COCCOC(=O)N1C(=O)[C@@]2(c3cc(C#Cc4ccc(OC)cc4)ccc31)[C@H](c1ccccc1OCCO)N1[C@H](c3ccccc3)[C@H](c3ccccc3)OC(=O)[C@H]1[C@@H]2C(=O)N1CCCCCCC1 | 1.27 | -1.44 (inactive) | 0.423 (inactive) | 3.91 (inactive) | 3.85 | 1.53 (inactive) | 1.71 | 1.97 | 0.841 | 1.17 | 1.2 | 2.8 | 1.79 | -1.38 (inactive) | 1.29 | 1.34 | 1.49 | 1.61 | 2.12 | 1.91
COc1ccc([Si](C)(C)[C@@H]2[C@@H](CC(=O)N(CCO)Cc3ccccc3)O[C@]3(C(=O)N(c4ccccc4)c4ccccc43)[C@H]2C)cc1 | 1.56 | -0.14 (inactive) | 0.001 (inactive) | 0.842 (inactive) | 2.26 | 1.01 (inactive) | -0.0722 | 1.26 | 1.1 | -0.0512 | 0.908 | -0.262 | -0.426 | -2.14 (inactive) | 0.766 | 0.629 | 0.954 | 1.21 | 0.95 | 0.872
COCCOC(=O)N1C(=O)[C@@]2(c3cc(C#CC4=CCCCC4)ccc31)[C@H](c1ccc(OCCO)cc1)N1[C@H](c3ccccc3)[C@H](c3ccccc3)OC(=O)[C@H]1[C@@H]2C(=O)N1CCN(c2ncccn2)CC1 | 1.46 | 0.372 (inactive) | 1.23 (inactive) | 3.64 (inactive) | 1.73 | 1.37 (inactive) | 0.0444 | 0.788 | 1.1 | 0.0289 | 0.28 | 0.0367 | 0.262 | 0.515 (inactive) | 1.34 | 1.3 | 0.494 | 0.866 | 0.605 | 0.783
O=C1OCC=C[C@H]2OC34C=CCN(c5ccc(Cl)cc5)C(=O)[C@H]3N(CCO)C(=O)[C@@H]4[C@@H]12 (stereo not given in full) | 0.197 | -0.23 (inactive) | -0.846 (inactive) | 0.0595 (inactive) | 2.87 | -0.297 (inactive) | -0.286 | -2.04 | -0.368 | -0.321 | 0.201 | -0.521 | 0.777 | 0.169 (inactive) | -0.25 | -0.747 | -0.962 | -1.68 | -1.71 | -0.303
O=C1OCC=C[C@H]2OC34C=CCN(Cc5ccccc5)C(=O)[C@H]3N(CCCCCCO)C(=O)[C@@H]4[C@@H]12 (stereo not given in full) | -0.325 | -0.997 (inactive) | 0.0262 (inactive) | -1.53 (inactive) | 1.76 | 2.11 (inactive) | 0.0124 | -0.742 | -0.153 | -0.159 | 1.82 | -0.305 | 0.777 | 0.148 (inactive) | -0.735 | -0.868 | -0.825 | -0.608 | -1.03 | 0.652
